# Measurements published in ChEMBL document CHEMBL4296182, “CO-ADD screening of NIH NCI Diversity Set V”.
# For part of these data: Entries with a potency or affinity are not part of this list.
# What was measured:
# [1] = tested on: Staphylococcus aureus; assay: Antibacterial activity against Staphylococcus aureus MRSA ATCC 43300 (CO-ADD:GP_020); MIC in CAMBH media using NBS plates, by Resazurin F(560/590); type: functional; details: Concentration 20 uM, ASSAY_TEST Inhibition of Bacterial Growth, detection method Resazurin, Fluorescence (ex560/em590), MEDIA CAMHB, plate type 384well, CORNING #3640, time 18 hr
# [2] = tested on: Acinetobacter baumannii; assay: Antibacterial activity against Acinetobacter baumannii ATCC 19606 (CO-ADD:GN_034); MIC in CAMBH media using NBS plates, by Resazurin F(560/590); type: functional; details: Concentration 20 uM, ASSAY_TEST Inhibition of Bacterial Growth, detection method Resazurin, Fluorescence (ex560/em590), MEDIA CAMHB, plate type 384well, CORNING #3640, time 18 hr
# [3] = tested on: Escherichia coli; assay: Antibacterial activity against Escherichia coli ATCC 25922 (CO-ADD:GN_001); MIC in CAMBH media using NBS plates, by Resazurin F(560/590); type: functional; details: Concentration 20 uM, ASSAY_TEST Inhibition of Bacterial Growth, detection method Resazurin, Fluorescence (ex560/em590), MEDIA CAMHB, plate type 384well, CORNING #3640, time 18 hr
# [4] = tested on: Klebsiella pneumoniae; details: Concentration 20 uM; ASSAY_TEST Inhibition of Bacterial Growth; detection method Absorption (OD600); MEDIA CAMHB; plate type 384well; NBS; CORNING #3640; time 18 hr
# [5] = tested on: Candida albicans; details: 20 µM
# [6] = tested on: Cryptococcus neoformans; details: Concentration 20 uM; ASSAY_TEST Inhibition of Fungal Growth; detection method Resazurin; Absorption (OD600-OD570); plate type 384well; NBS; CORNING #3640
SMILES,Inhibition [1],Inhibition [2],Inhibition [3],Inhibition [4],Inhibition [5],Inhibition [6]
O=c1c(-c2ccc(O)cc2)coc2cc(O)cc(O)c12 [GENISTEIN],3.06%,1.42%,2.99%,22.48%,6.45%,-7.01%
N#CCCCCN1CCCC1,4.35%,-8.73%,3.27%,18.95%,-1.32%,-2.95%
O=C(NC1CCCCC1)c1cc2ccccc2cc1O,11.46%,7.31%,4.75%,14.67%,0.86%,-3.07%
O=C(O)c1ccccc1-n1c2ccccc2c2ccccc21,10.38%,6.58%,7.31%,10.24%,4.15%,-5.74%
CN(C)S(=O)(=O)Nc1ccccn1,6.72%,9.21%,-0.96%,17.6%,5.95%,-3.86%
CCOC(=O)C(=O)Cc1nc2ccccc2s1,2.9%,-6.12%,10.05%,6.52%,16%,-6.27%
CC(=O)N1C(=O)C2(NCC(C)N2)c2ccccc21 (stereo unspecified),7.15%,-16.52%,6.45%,10.18%,2.13%,-1.95%
O=[N+]([O-])c1cccc(/C=C/c2ccccn2)c1,0.18%,-2.22%,10.58%,8.63%,0.08%,-13.12%
Clc1c(Cl)c(Cl)c2[nH]nnc2c1Cl,-10.41%,-8.91%,8.31%,1.32%,18.5%,-10.27%
CCOC(=O)Nc1ccc2nc(N3CCCCCC3)sc2c1,14.81%,14.56%,8.66%,9.37%,0.84%,-12.19%
COc1cc(/C=C2\CCOC2=O)cc(OC)c1OC,4.75%,13.86%,8.29%,12.15%,2.88%,-2.47%
Clc1ccc(-c2[nH]nc3c2Cc2ccccc2-3)cc1Cl,-2.87%,13.22%,-5.11%,8.31%,5.84%,2.71%
Nc1cnc(Nc2ccc(Br)cc2)nc1N.O=S(=O)(O)O,3.44%,7.82%,-16.03%,6.45%,3.46%,6.23%
CC1=CC(=O)Nc2cncnc2N1,4.06%,-8.47%,8.98%,13.83%,0.16%,0.91%
N#CCS(=O)(=O)c1cccc[n+]1[O-],7.02%,-20.49%,18.56%,15.26%,4.91%,-4.09%
CCOC(=O)C(=O)Cc1cccnn1,12.36%,-7.97%,16.74%,15.16%,9.85%,-1.54%
COc1ccc2c(n1)Sc1nc3ccccc3nc1N2,9.7%,-15.29%,7.15%,4.25%,3.02%,-8.75%
N#Cc1ncc(Cl)c2ccccc12,-8.29%,-4.37%,-2.85%,7.91%,0.23%,-7.62%
CCC(C)N=C(S)Nc1ccccc1 (stereo unspecified),-4.21%,6.89%,4.84%,5.07%,5.4%,-3.02%
CN(c1cccnc1)c1[nH]cnc2nncc1-2,-13.03%,-4.86%,-0.96%,-0.91%,0.07%,-5.56%
CN(C)CCCn1c2c3ccccc3ccc2c2oc(=O)c3ccccc3c21.Cl,14.28%,-7.18%,12.65%,11.13%,0.85%,-2.35%
